40 molecules from PubChem BioAssay (NCATS) can be followed below.

Molecules are shown by their SMILES. Records with an inconclusive call do not appear. A call without a number means that no potency is given here. Active and inactive are the calls of the source. Calls come from the whole dose curve; as a rule, active = well fitted inhibition curve with a large enough effect; inconclusive = small, poorly fitted or top-dose-only effect; inactive = flat fitted curve, though single readings scatter.

Sequence of Calcium and integrin-binding protein 1 (Homo sapiens) (Q99828 whole entry, looked up): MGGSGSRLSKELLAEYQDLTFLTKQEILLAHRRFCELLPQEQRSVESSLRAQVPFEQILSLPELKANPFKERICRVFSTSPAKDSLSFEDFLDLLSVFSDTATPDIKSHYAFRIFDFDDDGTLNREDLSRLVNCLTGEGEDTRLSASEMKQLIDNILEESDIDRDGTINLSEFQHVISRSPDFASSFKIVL

The target in the assay is Calcium and integrin-binding protein 1 (Homo sapiens) (UniProt Q99828). Description: Primary qHTS for Identification of Calcium Integrin Binding Protein 1 (CIB1) Competitor (AID 1508620).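 Note: GST tagged CIB1 binding a fluorescein labelled alphaIIb integrin peptide tracer; top concentration of the series differs between compounds.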 The settings on record: CIB1-GST / FITC-alphaIIb peptide fluorescence polarization; series mostly up to 114 µM. The procedure, abridged:
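Fluorescence polarization competition: CIB1-GST (1 uM final) preincubated with compound 15 min at room temperature, then FITC-labeled alphaIIb peptide (100 nM final) added for another 15 min. Polarization read at Ex 480/Em 540.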
A general note: Quantitative high-throughput screening tests each substance at several concentrations.
Take `O=[S+]([O-])(c1ccc(-c2ccccc2)cc1)N1CCN([S+](=O)([O-])c2ccc3c(c2)OCCO3)CC1`: the Potency result was “inactive”. As for `O=S1(=O)N=C(Sc2ccc3c(c2)OCCO3)c2ccccc21`, the entry is “inactive”.

For the molecule `O=S(=O)(c1c(F)cccc1F)C1CCN(S(=O)(=O)c2ccc3c(c2)OCCO3)CC1`, the Potency entry is “inactive”. On to `COc1ccc(C(=O)N(Cc2ccccc2)Cc2ccco2)c(O)c1`, for which the Potency result is “inactive”.

Take `Nc1nc(Nc2cc(F)cc(F)c2)nc(NC2CCCC2)n1`: the Potency result is “inactive”. Turning to `Cc1nc(-c2ccc(S(=O)(=O)Nc3ccc(C)c(C)c3)s2)cs1`, the Potency entry was “inactive”. For `CNc1oc(-c2cccc3ncccc23)nc1C#N` the value was “inactive”; for `O=C(OCC#CCSc1nnc(-c2cccc3ccccc23)o1)c1ccc2ccccc2c1`, “inactive”. Consider `CC(C)(C)OC(=O)N1CCN(c2ccc(NCc3cccc(-c4ccc(C#N)cc4)n3)cc2)CC1`, for which the Potency entry was “inactive”. In the case of `COc1ccc(C2Nc3ccccc3C(=O)N2Cc2cccnc2)cc1COc1ccc(NC(C)=O)cc1` (stereo not given), the Potency result was “inactive”. Turning to `Cn1c2cc(Br)sc2c2cnn(Cc3ccc(F)cc3)c(=O)c21`, the Potency result is “inactive”. In the case of `O=C(O)c1ccc2c(c1)C(=O)N(CCc1ccc(O)cc1)C2=O`, the Potency entry is “inactive”. `N#Cc1ccccc1-c1csc(N2CCC(C(N)=O)CC2)n1`: the Potency result was “inactive”. As for `N#Cc1cccc(NC(=O)Nc2nnc(-c3ccncc3)s2)c1`, the entry is “inactive”; as for `Cc1cccc(S(=O)(=O)NC2CCN(C#N)C2)c1` (stereo not given), “inactive”; as for `O=[S+]([O-])(c1ccc2c(c1)OCCO2)N1CCN([S+](=O)([O-])c2c(O)cc(F)cc2F)CC1`, “inactive”. For `CC(=O)Nc1sc2c(c1-c1nccs1)CCNC2` the value was “inactive”; for `CCN(CC)c1ccc(NC(=O)Nc2ccc(C(C)=O)cc2)cc1`, “inactive”.

Consider `O=C(CCc1ccccc1)Nc1ncnc2c1C(c1ccccc1)c1c(ccc3ccccc13)O2` (stereo not given), for which the Potency entry was “inactive”. For `N#CN1CCC(NC(=O)c2cccc(F)c2)CC1` the value was “inactive”; for `CC(Cc1ccccc1)C(=O)Nc1ccc(Cl)cc1C(=O)O` (stereo not given), “inactive”; for `COc1cccc(CN2C(=O)c3ccccc3NC2c2ccc(OC)c(COc3ccc(NC(C)=O)cc3)c2)c1` (stereo not given), “inactive”. Regarding `O=C(Nc1nnc(-c2ccncc2)s1)Oc1ccc2ccccc2c1`, the Potency result was “inactive”. For `Cc1ccc(NS(=O)(=O)c2ccc3c(c2)C(Cl)(Cl)C(=O)N3)cc1C`, the Potency result is “inactive”.

In the case of `Cc1ccc(NS(=O)(=O)c2ccc3c(c2)CCC(=O)N3C)cc1Cl`, the Potency result is “inactive”. `Cc1ccc(OCCn2c(CCNC(=O)c3ccc4cc[nH]c4c3)nc3ccccc32)cc1`: the Potency result is “inactive”. Consider `COc1cccc(-c2csc(N3CCC(C(N)=O)CC3)n2)c1`, for which the Potency entry was “inactive”. As for `Cn1cnc(CCNc2ncnc3ccc(-c4ccc5c(c4)OCO5)cc23)c1`, the entry is “inactive”; as for `O=C1Cc2cc(S(=O)(=O)N3CCN(c4ccc(Br)cc4)CC3)ccc2N1`, “inactive”. Consider `O=C(OCC#CCSc1nnc(-c2cccc3ccccc23)o1)c1ccc(F)cc1`, for which the Potency entry is “inactive”.

Regarding `O=C(Nc1ncc(Cc2ccc(C(F)(F)F)cc2)s1)c1cnc(-c2ccccc2)[nH]1`, the Potency result is “inactive”.

In the case of `Fc1cc(Nc2nc(-c3ccncc3)nc3ccccc23)ccc1-c1cccc(OC(F)F)c1`, the Potency result was “inactive”.

As to `COc1ccc(C(=O)N(Cc2ccccc2)Cc2ccccc2)c(O)c1`, the Potency entry was “inactive”. As to `Cn1c2ccsc2c2cnn(Cc3ccccc3F)c(=O)c21`, the Potency entry is “inactive”. Consider `CC(=O)Nc1sc2c(c1-c1ccc(C)cc1)CCNC2`, for which the Potency result is “inactive”.

In the case of `C#CCOc1ccc(-c2nnc3n2N=C(c2ccc(OC)c(OCC(C)=O)c2)CS3)cc1`, the Potency result was “inactive”. As for `COc1ccc(N2Cc3cccc(C(=O)O)c3C2=O)c(OC)c1`, the Potency result was “inactive”. As for `N#Cc1c(-c2ccc3ccccc3c2)no[n+]1[O-]`, the entry is “inactive”.

For `Cn1nnnc1Sc1ncnc2scc(-c3cccc(N)c3)c12`, the Potency entry was “inactive”. For `CC(=O)Nc1sc2c(c1-c1cccs1)CCNC2` the value was “inactive”.
